From PubChem BioAssay
The source made the active and inactive calls.

How the values were obtained:
[1] = small molecules captured by biotinylated probe aFSTL3 – biochemical, small-molecule microarray, fluorescence 635/667, stem cell growth factor project, primary screen (AID 1064); conditions: higher = more signal;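 note: measures binding of the biotinylated anti-FSTL3 antibody to printed compounds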
[2] = binders from COS7 lysate, DM2A8 probe, primary screen, torsin A project, cell lysate, small-molecule microarray, fluorescence 635/667 (AID 1065); conditions: higher = more signal, COS7 lysate expressing mutant human TOR1A
[3] = small molecules captured by biotinylated probe aFGF2 – biochemical, small-molecule microarray, fluorescence 635/667, stem cell growth factor project, primary screen (AID 1067); conditions: higher = more signal;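 note: measures binding of biotinylated aFGF2 protein to printed compounds on slides; z-score merges feature fluorescence and signal-to-noise across triplicate slides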
[4] = small molecules captured by biotinylated probe aFGF10 – biochemical, small-molecule microarray, fluorescence 635/667, stem cell growth factor project, primary screen (AID 1071); conditions: higher = more signal;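 note: score merges 667 nm spot intensity and signal to noise from triplicate slides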
[5] = biological target: Neurogenic locus notch homolog protein 2 (Homo sapiens) (UniProt Q04721); assay: small molecules binding Notch2 protein – biochemical, small-molecule microarray, 635 nm fluorescence, stem cell growth factors, primary screen (AID 1073); conditions: higher = more signal
Neurogenic locus notch homolog protein 2 (Homo sapiens), sequence (Q04721 whole entry, looked up, canonical isoform): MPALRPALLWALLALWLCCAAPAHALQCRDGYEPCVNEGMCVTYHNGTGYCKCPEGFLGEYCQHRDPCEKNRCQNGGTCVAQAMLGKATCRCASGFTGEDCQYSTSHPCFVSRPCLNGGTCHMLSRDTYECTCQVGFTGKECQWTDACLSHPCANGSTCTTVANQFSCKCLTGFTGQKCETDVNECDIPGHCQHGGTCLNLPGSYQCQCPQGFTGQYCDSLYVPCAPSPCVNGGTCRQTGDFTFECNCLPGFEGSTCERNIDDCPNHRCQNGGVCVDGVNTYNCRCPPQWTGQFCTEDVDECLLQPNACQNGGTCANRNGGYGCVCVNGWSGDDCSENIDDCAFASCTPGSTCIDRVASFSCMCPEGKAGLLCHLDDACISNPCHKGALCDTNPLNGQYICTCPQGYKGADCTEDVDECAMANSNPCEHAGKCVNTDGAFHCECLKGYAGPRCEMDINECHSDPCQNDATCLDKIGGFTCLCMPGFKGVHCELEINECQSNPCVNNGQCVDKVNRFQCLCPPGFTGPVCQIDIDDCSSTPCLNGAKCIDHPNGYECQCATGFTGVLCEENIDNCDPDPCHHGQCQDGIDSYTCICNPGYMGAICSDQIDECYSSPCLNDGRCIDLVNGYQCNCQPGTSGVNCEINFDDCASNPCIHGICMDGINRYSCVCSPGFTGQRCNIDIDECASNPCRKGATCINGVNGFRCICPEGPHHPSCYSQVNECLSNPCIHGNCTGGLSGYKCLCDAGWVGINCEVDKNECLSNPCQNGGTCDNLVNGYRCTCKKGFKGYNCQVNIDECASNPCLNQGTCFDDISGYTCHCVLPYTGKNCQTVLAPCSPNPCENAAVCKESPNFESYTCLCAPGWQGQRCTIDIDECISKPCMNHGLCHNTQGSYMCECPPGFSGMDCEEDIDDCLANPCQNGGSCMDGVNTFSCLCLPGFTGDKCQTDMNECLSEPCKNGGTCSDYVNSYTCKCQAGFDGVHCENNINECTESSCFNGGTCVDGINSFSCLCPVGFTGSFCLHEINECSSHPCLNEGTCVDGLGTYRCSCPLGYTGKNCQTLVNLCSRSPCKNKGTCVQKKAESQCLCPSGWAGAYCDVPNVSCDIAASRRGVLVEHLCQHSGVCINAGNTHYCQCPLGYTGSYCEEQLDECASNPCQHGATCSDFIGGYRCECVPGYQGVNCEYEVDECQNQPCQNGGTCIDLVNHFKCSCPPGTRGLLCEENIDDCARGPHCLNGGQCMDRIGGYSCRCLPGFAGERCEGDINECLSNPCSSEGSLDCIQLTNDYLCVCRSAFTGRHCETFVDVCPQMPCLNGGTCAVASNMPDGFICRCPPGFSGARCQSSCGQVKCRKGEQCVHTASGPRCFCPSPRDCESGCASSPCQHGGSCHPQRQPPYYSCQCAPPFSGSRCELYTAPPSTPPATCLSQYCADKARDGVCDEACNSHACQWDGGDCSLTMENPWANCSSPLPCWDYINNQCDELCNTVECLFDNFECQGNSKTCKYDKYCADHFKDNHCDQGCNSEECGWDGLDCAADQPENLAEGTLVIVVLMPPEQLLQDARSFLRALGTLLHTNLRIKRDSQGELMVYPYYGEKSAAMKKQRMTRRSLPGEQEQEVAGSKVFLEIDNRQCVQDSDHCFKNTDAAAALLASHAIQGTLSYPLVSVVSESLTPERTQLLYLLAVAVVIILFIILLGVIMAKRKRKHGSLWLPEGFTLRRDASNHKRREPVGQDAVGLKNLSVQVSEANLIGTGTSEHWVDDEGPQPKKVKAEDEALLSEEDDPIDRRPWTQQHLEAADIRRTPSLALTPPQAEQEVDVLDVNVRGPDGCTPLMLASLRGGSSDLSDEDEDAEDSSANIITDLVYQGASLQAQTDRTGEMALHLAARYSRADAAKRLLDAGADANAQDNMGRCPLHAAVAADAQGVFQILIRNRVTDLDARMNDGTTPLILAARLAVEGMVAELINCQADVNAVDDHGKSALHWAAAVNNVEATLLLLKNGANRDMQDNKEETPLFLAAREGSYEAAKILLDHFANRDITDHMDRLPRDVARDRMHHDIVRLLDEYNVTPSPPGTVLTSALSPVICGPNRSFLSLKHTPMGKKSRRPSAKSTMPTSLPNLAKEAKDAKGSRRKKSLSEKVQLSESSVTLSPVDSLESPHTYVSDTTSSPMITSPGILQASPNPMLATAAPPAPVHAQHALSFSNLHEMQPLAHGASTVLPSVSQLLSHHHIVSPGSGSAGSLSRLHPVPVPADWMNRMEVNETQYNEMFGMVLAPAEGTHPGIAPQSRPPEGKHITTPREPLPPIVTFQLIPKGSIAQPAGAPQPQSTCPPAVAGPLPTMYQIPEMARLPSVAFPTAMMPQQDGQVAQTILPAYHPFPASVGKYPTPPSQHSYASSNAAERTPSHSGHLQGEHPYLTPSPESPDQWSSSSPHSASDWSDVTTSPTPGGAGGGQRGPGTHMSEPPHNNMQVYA

[6] = biological target: Pro-neuregulin-1, membrane-bound isoform (Homo sapiens) (UniProt Q02297); assay: small molecules binding neuregulin-1 protein – biochemical, small-molecule microarray, fluorescence 635/667, psychiatric disease protein project, primary screen (AID 1075); conditions: NRG1 binding, 635 nm fluorescence, higher = more signal;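 note: score combines 667 nm spot fluorescence with signal to noise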
Pro-neuregulin-1, membrane-bound isoform (Homo sapiens), sequence (Q02297 whole entry, looked up, the tested form may be a part, canonical isoform): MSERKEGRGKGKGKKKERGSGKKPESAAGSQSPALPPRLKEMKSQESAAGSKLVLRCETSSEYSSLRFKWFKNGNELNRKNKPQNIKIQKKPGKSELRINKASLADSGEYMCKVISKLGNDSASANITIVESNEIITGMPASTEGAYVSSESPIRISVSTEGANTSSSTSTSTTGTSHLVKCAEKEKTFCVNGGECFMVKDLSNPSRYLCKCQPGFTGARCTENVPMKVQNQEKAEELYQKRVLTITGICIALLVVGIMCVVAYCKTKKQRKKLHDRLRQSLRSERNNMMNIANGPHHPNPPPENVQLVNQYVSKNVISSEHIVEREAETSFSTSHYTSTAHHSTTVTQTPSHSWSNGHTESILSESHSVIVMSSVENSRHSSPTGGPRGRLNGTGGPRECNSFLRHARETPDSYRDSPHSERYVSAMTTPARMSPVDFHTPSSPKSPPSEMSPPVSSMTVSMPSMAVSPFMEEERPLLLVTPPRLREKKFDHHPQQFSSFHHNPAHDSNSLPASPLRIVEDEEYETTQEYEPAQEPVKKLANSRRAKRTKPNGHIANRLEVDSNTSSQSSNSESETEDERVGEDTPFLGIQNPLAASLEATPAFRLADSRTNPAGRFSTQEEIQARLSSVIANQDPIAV

[7] = tested on: Neuregulin-1 EGF-like domain; assay: small molecules binding NRG1 EGF domain – biochemical, small-molecule microarray, 635 nm fluorescence, primary screen (AID 1081); conditions: higher = more signal;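 note: binding of the protein to compounds printed on small-molecule microarray slides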
[8] = FRG1 expression reporter modulators in myotubes – cell-based, C2C12 myotubes, firefly/Renilla luciferase, luminescence, FRG1 inhibition for FSHD, primary screen (AID 1084); conditions: FRG1 promoter luciferase, higher = more signal, called active from +8 up or from −8 down
[9] = small molecules captured by biotinylated probe aFST – biochemical, small-molecule microarray, fluorescence 635/667, stem cell growth factor project, primary screen (AID 1086); conditions: higher = more signal;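 note: score merges 667 nm fluorescence with signal-to-noise of each printed compound spot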
[10] = binders of probe aHhip on microarray, primary screen, stem cell growth factor project, biochemical, small-molecule microarray, fluorescence 635/667 (AID 1087); conditions: higher = more signal;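 note: score merges spot fluorescence at 667nm with spot signal to noise ratio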
[11] = tested on: PRMT1 (protein arginine N-methyltransferase 1); assay: small molecules binding arginine methyltransferase PRMT1 – biochemical, small-molecule microarray, 635 nm fluorescence, primary screen (AID 1088); conditions: higher = more signal;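 note: binding of Prmt1 protein to compounds spotted on small-molecule microarray slides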
[12] = growth effects on S. cerevisiae YJM789 – YJM789 clinical isolate, OD600, 24 h, basal, primary screen (AID 1089); conditions: higher = more signal, called active from +8 up or from −8 down;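 note: growth of clinical yeast isolate S. cerevisiae YJM 789 seeded 1000 cells per well; test concentration not given here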
[13] = S. pombe growth modifiers, basal conditions – strain 972, OD600, 24 h, no modulator, primary screen (AID 1090);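 note: basal condition with compound alone and no growth modifier present; test concentration not given here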; conditions: S. pombe 972 growth, higher = more signal, called active from +8 up or from −8 down
[14] = budding yeast growth modifiers under rapamycin – strain BY4716, OD600, 96 h, primary screen (AID 1091); note: test concentration not given here; conditions: S. cerevisiae BY4716 + rapamycin, higher = more signal, called active from +8 up or from −8 down
[15] = biological target: Torsin-1A-interacting protein 2 (Homo sapiens) (UniProt Q8NFQ8); assay: small molecules binding lysate-expressed LULL1 – cell lysate, human LULL1 lysate, 635/667 nm fluorescence, primary screen (AID 1092); conditions: small-molecule microarray, hLULL1 lysate binding, 635 nm fluorescence; higher = more signal;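 note: probe is lysate of COS7 cells overexpressing human LULL1; score merges per-feature 667 nm fluorescence with signal-to-noise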
Torsin-1A-interacting protein 2 (Homo sapiens), sequence (Q8NFQ8 whole entry, looked up): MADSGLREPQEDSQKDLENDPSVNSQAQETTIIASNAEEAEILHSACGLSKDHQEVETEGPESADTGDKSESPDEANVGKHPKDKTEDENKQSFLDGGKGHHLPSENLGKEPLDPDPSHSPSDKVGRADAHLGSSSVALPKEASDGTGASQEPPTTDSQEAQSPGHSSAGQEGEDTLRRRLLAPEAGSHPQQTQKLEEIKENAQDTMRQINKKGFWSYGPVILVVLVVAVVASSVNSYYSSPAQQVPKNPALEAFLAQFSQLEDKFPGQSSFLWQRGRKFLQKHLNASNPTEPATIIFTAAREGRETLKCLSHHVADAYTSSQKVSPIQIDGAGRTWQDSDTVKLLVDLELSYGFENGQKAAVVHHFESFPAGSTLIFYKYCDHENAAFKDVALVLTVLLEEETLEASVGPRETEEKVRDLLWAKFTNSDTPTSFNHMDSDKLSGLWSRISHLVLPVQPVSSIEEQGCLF

[16] = optical density change of DRC41 E. coli – strain DRC41, OD650, 24 h, E. coli filamentation project, primary screen (AID 1093);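 note: MC1000 strain lacking acrAB efflux and sulA so SOS filamentation is blocked; test concentration not given here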; conditions: E. coli DRC41 growth, higher = more signal, called active from +8 up or from −8 down
[17] = probe aLefty2 binding to arrayed compounds – biochemical, biotinylated probe, 635/667 nm fluorescence, primary screen (AID 1094); conditions: small-molecule microarray, higher = more signal;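 note: score merges spot fluorescence near 667 nm with spot signal-to-noise ratio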
[18] = tested on: Noggin (protein binding on small-molecule microarray); assay: small molecules binding Noggin protein – biochemical, 635/667 nm fluorescence, primary screen (AID 1095); conditions: 635 nm fluorescence, higher = more signal;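 note: score merges 667 nm feature fluorescence with signal to noise over triplicate slides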
[19] = biological target: Neurogenic locus notch homolog protein 3 (Homo sapiens) (UniProt Q9UM47); assay: small molecules binding NOTCH3 protein – biochemical, 635/667 nm fluorescence, primary screen (AID 1096); conditions: small-molecule microarray, 635 nm fluorescence, higher = more signal
[20] = probe aEGFR binding to arrayed compounds – biochemical, biotinylated probe, 635/667 nm fluorescence, primary screen (AID 1097); conditions: small-molecule microarray, higher = more signal;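 note: probe is a biotinylated anti-EGFR antibody binding compounds printed on slides; score combines fluorescence near 667 nm and signal to noise of each spot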

SMILES	composite z-score [1]	composite z-score [2]	composite z-score [3]	composite z-score [4]	composite z-score [5]	composite z-score [6]	composite z-score [7]	z-score [8]	composite z-score [9]	composite z-score [10]	composite z-score [11]	z-score [12]	z-score [13]	z-score [14]	composite z-score [15]	z-score [16]	composite z-score [17]	composite z-score [18]	composite z-score [19]	composite z-score [20]
C=CCOC(=O)[C@H]1[C@@H]2C(=O)O[C@@H](c3ccccc3)[C@@H](c3ccccc3)N2[C@@H](c2ccc(OCCOC(=O)[C@H]3C[C@H]4C(=O)N[C@@H](CC(C)C)C(=O)N4[C@H]3c3ccc(O)cc3)cc2)[C@]12C(=O)Nc1ccccc12	-0.109	1.34	-0.079	0.868	1.46	1.45	1.43	-0.0648 (inactive)	0.174	0.213	1.53	2.24 (inactive)	1.47 (inactive)	3.92 (inactive)	2.42	0.0375 (inactive)	-0.084	0.993	1.08	0.11
[N-]=[N+]=Nc1ccccc1[C@@H]1OC(c2ccc(OCCCO)cc2)=N[C@]1(Cc1ccccc1)C(=O)NCCN1CCOCC1	-0.0258	2.32	-0.001	0.916	1.21	-0.238	1.33	-0.906 (inactive)	1.26	0.24	0.547	-0.312 (inactive)	-1.36 (inactive)	0.152 (inactive)	3.51	0.382 (inactive)	0.0787	0.762	1.09	-0.0106
CO[C@H]1O[C@H](CO)[C@@H](OC(=O)Nc2ccccc2-c2ccccc2)[C@H](OC(=O)Nc2ccccc2)[C@H]1OC(=O)Nc1ccccc1	0.164	0.514	-0.0067	1.25	1.48	1.55	1.33	1.66 (inactive)	0.941	-0.0237	1.54	1.81 (inactive)	1.21 (inactive)	5.33 (inactive)	3.12	0.517 (inactive)	0.208	1.2	1.1	0.0903
CCCc1cc2c(n1CCc1ccc(Cl)cc1)C(C)C1CN(C(=O)c3ccccc3)C(C)(C(=O)OC)C21 (stereo not given)	1.44	0.721	0.384	0.204	1.73	1.78	0.937	1.91 (inactive)	1.1	2.27	0.396	0.318 (inactive)	-0.29 (inactive)	1.03 (inactive)	3.31	-2.17 (inactive)	0.342	-1.01	1.04	0.131
COC(=O)[C@@]1(Cc2ccc(OC)cc2)[C@H]2c3cc(C(=O)N4CCCC4)n(Cc4c(CO)[nH]cc(C)c4=O)c3C[C@H]2CN1C(=O)c1ccccc1	0.0744	0.31	-0.06	0.505	1.57	1.11	0.802	-1.02 (inactive)	0.829	0.0302	0.413	-1.56 (inactive)	0.801 (inactive)	0.147 (inactive)	3.35	-0.391 (inactive)	0.601	-0.243	0.381	-0.0728
O=C1[C@H]2C=C(I)[C@H](C[C@@H]2OCCCCCCO)[C@@]12CO2	-0.123	0.249	-0.169	0.0956	1.01	-0.715	-0.175	0.622 (inactive)	-0.132	-0.183	-0.134	-1.5 (inactive)	-2.19 (inactive)	-0.384 (inactive)	-0.505	-1.05 (inactive)	-0.121	0.263	1.13	-0.133
COCCn1c(C(=O)N(C)C)cc2c1C[C@H]1CN(C(=O)c3ccccc3)[C@@](Cc3ccc(OC)cc3)(C(=O)OC)[C@@H]21	0.609	-0.478	-0.19	0.34	1.64	1.54	1.27	1.54 (inactive)	1.32	0.0053	-0.325	1.15 (inactive)	1.82 (inactive)	2.03 (inactive)	3.31	-0.332 (inactive)	0.43	-0.465	1.1	0.0634
CN1C(=O)C2C(C3CC3)C=C3CN(Cc4cccc(Cl)c4)[C@@H]([C@@H](O)Cc4ccccc4)C3C2C1=O (stereo not given in full)	-0.357	0.268	-0.229	0.0719	0.999	1.03	1.23	-1.31 (inactive)	-0.156	0.0854	1.57	0.347 (inactive)	-1.87 (inactive)	-0.539 (inactive)	2.94	1.71 (inactive)	-0.126	1.23	1.15	-0.0679
O=C(NCc1ccc(F)cc1)[C@H]1C[C@H]2C(=O)N3CCC[C@H]3C(=O)N2[C@H]1c1ccc(O)cc1	0.883	-0.554	-0.195	-0.216	-0.428	0.192	0.49	-0.29 (inactive)	-0.819	-0.0772	0.0679	-1.04 (inactive)	-1.47 (inactive)	0.164 (inactive)	-0.296	2.41 (inactive)	-0.0963	-0.139	-0.484	-0.169
